Results published in PubChem BioAssay AID1645859 (Buhrlage Lab, Dana-Farber Cancer Institute and Novartis …, 2021).
Among all 47,000 compounds or so, about 95 (0.2%) were called active. Only a selection was taken, and actives are over-represented in it overall. Values without a mark were called inactive. Cut-off read from the data, not from the text of the source: active = inhibition above about 30%; inactive = the rest.

Molecular target: Ubiquitin carboxyl-terminal hydrolase isozyme L1 (Homo sapiens) (UniProt P09936)
Assay: blocks human UCHL1 ubiquitin-rhodamine cleavage (AID 1645859)
Details: purified UCHL1, Ub-rhodamine cleavage fluorescence; at 20 µM; active compounds read high

Sequence of Ubiquitin carboxyl-terminal hydrolase isozyme L1 (Homo sapiens) (P09936 whole entry, looked up): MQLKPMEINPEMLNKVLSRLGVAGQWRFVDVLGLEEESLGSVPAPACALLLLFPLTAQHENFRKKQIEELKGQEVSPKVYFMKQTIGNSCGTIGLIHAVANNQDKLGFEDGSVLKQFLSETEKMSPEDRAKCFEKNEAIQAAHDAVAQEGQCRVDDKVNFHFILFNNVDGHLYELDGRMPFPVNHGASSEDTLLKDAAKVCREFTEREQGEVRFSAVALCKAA

| SMILES | inhibition |
| --- | --- |
| O=C(c1noc2ccc(S(=O)(=O)N3CCCC3)cc12)N1CCCC1 | 0.984% |
| COc1cccc(CN2CC[C@@H]3CNS(=O)(=O)[C@@H]3CC2)c1 | 5.2% |
| O=C(c1ccccn1)N1C[C@@H]2C[C@H]1C[C@@H]2NS(=O)(=O)c1ccccc1 | -1.88% |
| NS(=O)(=O)c1ccc(CCNc2nccn(-c3ccc4c(c3)OCO4)c2=O)cc1 | -4.71% |
| Cc1c(-c2nn3c(-c4ccco4)nnc3s2)cccc1[N+](=O)[O-] | 61.3% (active) |
| N#Cc1ccc(Oc2nc(-c3ccccc3)nnc2-c2ccccc2)cc1 | -0.193% |
| COc1ccc(NC(=O)c2cnc(N3CCCC3)nc2C)cc1OC | 2.41% |
| CC(C)c1ccc(C2CC(=O)c3cn[nH]c3C2)cc1 (configuration not stated) | 0.362% |
| Cc1cc(C)n2nc(C(=O)N3CCCC(c4[nH]ncc4C)C3)cc2n1 (configuration not stated) | -2.57% |
| COCCC(=O)N1CCC2(C/C=C/Cc3ccccc3OCC(=O)NCCNC2=O)CC1 | 3.12% |
| Cc1cc(-c2noc(-c3cc4ccccc4oc3=O)n2)c2ccccc2n1 | -0.979% |
| Cc1nc2ccccc2n(CC(=O)NCc2ccc(OC(C)C)cc2)c1=O | -4.18% |
| CC1(C)CC(=O)N(CC(=O)N2CCCCC2)c2ccccc2S1(=O)=O | 0.351% |
| Cc1ccc(CS(=O)(=O)c2cn(CC(=O)NCc3cccnc3)c3ccccc23)cc1 | 1.32% |
| Cc1cc(-c2cncnc2-c2ccc(CNC(=O)Cc3cc(F)ccc3F)cc2)on1 | 2.52% |
| c1coc(CNc2nc(Nc3cccc4ccccc34)nc3ccccc23)c1 | 5.02% |
| COC(=O)CC[C@H]1CNC(=O)[C@@H]2[C@@H](CCN2C2CCCCC2)N1C | 8.17% |
| COCCCn1c(C(=O)N2CCC(C)CC2)cc2c(=O)n3ccccc3nc21 | -5.93% |
| O=C(C1CCN(c2nc3ccc(-c4cccnc4)nc3s2)CC1)N1CCOCC1 | -0.864% |
| O=C(CCc1nnc2ccc(N3CCCCC3)nn12)NCC1CCCO1 (configuration not stated) | -1.95% |
| CCn1nccc1-c1cccc(-c2noc(-c3ccccn3)n2)c1 | 3.84% |

| SMILES | inhibition |
| --- | --- |
| Cc1cnn(CC2CCCCN2C(=O)Cc2c(C)noc2Cl)c1 (configuration not stated) | 0.232% |
| Cn1c(CCN2CCCC2)nc2cc(NS(=O)(=O)c3ccccc3)ccc21 | -2.94% |
| COc1ccc(-n2ncc3c2NC(=O)CC32C(=O)N(CC(C)C)c3ccc(F)cc32)cc1 (configuration not stated) | 3.31% |
| COc1cccc(C2NC(=O)c3c(sc4c3CCC(C)C4)N2)c1O (configuration not stated) | -0.199% |
| O=C(Cn1cc(SCc2cccc(F)c2)c2ccccc21)N1CCCCCC1 | 7.23% |
| O=S(=O)(NC12CC3CC(CC(C3)C1)C2)c1ccc(S(=O)(=O)N2CCCCC2)cc1 | -1.48% |
| Cc1nc(-c2csc(S(=O)(=O)NC3CC3)c2)no1 | -2.36% |
| O=C1NC(=O)N2Cc3ccccc3CN(C(=O)c3ccc(Cl)cc3)CC12 (configuration not stated) | 0.947% |
| O=C(NC1CC1)c1nc(-c2ccc(-n3cccc3)cc2)no1 | 1.38% |
| Cc1oc(C2CCN(C(=O)NC3CCCC3)CC2)nc1C(=O)N(C)C | 1.1% |
| O=C1C(O)=C(c2ccc(O)c(O)c2)C(=O)C(O)=C1c1ccccc1 | 13.7% |
| Cc1ccc(CNC(=O)CCCn2c(=O)c3sccc3n(CC(=O)OCc3ccccc3)c2=O)cc1 | -0.426% |
| O=C1N[C@H]2OCCC[C@H]2[C@H](c2cccc(CNC(=O)c3ccon3)c2)N1 | 1.68% |
| O=C(NCc1ccc(F)cc1F)c1csc(C(=O)NC2CC2)n1 | -3.4% |
| Cc1cc(OCc2ccc(Cl)cc2Cl)cc2c1C(=O)CC(C)(C)O2 | 3.56% |
| COc1cc(OC)cc(-c2nnc(NC(=O)c3ccc([N+](=O)[O-])o3)o2)c1 | 1.67% |
| CO[C@H]1C[C@@H]2CC[C@@H](C)[C@@](O)(O2)C(=O)C(=O)N2CCCC[C@H]2C(=O)O[C@H]([C@H](C)C[C@@H]2CC[C@@H](O)[C@H](OC)C2)CC(=O)[C@H](C)/C=C(\C)[C@@H](O)[C@@H](OC)C(=O)[C@H](C)C[C@H](C)/C=C/C=CC=C1C | 6.78% |
| CN(C(=O)CC(NC(=O)c1ccccc1)(c1ccccc1)c1ccccc1)c1ccccc1 | 1.79% |
| CC(C)NC(=O)[C@H]1CCS(=O)(=O)[C@@H]2CN(Cc3ccccc3)C[C@H]12 | 3.58% |
| Cc1nc2ccccc2n1CC(O)c1ccccc1 (configuration not stated) | -0.449% |
| Fc1cc(F)cc(-c2noc3ncnc(N(Cc4ccco4)CC4CCCO4)c23)c1 (configuration not stated) | 0.782% |
